Inconclusive results are not listed. Entries that show only a call come without a potency. Values without a mark were called inactive. Calls of active or inactive are those of the source. Calls follow the shape of the dose curve; as a rule, active = well fitted curve in the direction sought with a large enough effect; inconclusive = small, poorly fitted or top-dose-only effect, or another doubt; inactive = no such curve, though single readings can be large; an effect the other way counts as inactive or inconclusive. Where a SMILES comes first, the peptide text is derived from it.
Each compound was assayed on Zika virus NS2B-NS3 protease (linked construct) (assay: Confirmatory screen NINDS AMC qHTS for Zika virus inhibitors (AID 1347152; also: nearly all actives have a fitted effect of over 70% in size; also: potency is read from the fitted curve at half-maximal effect;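 as to activity change, negative = inhibition: AMC fluorescence gain from cleaved Bz-Nle-KRR-AMC substrate over 15 min; top concentration of the series differs between compounds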)). Conditions: Purified linked NS2B-NS3, AMC substrate fluorescence; series mostly up to 56.6 µM.
How it was run: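 In this dose-response qHTS, AMC release from 10 microM Bz-Nle-KRR-AMC by 1 nM linked protease is measured over 15 minutes (about 20% conversion) at pH 8.0. Percent inhibition is fitted to a 4-parameter Hill curve.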

| SMILES | Potency |
| --- | --- |
| N[C@@H](Cc1cc(I)c(O)c(I)c1)C(=O)O | inactive |
| CCOC(=O)Cn1cccc1-c1nc(-c2ccc(OC)cc2)c(-c2ccc(OC)cc2)s1 | 24.1 µM (active) |
| Cc1nc(C2CCCCC2)c(-c2ccc(S(N)(=O)=O)c(F)c2)o1 | 24.1 µM (active) |
| O=C(Nc1ccc(S(=O)(=O)N2CCOCC2)cc1)c1cc(Cl)ccc1NS(=O)(=O)c1ccc(Cl)s1 | 17.1 µM (active) |
| CCC(=O)O[C@H]1[C@H](O[C@@H]2[C@@H](C)[C@H](O[C@H]3C[C@@](C)(OC)[C@@H](O)[C@H](C)O3)[C@@H](C)C(=O)O[C@H](CC)[C@@](C)(O)[C@H](O)[C@@H](C)C(=O)[C@H](C)C[C@@]2(C)O)O[C@H](C)C[C@@H]1N(C)C | 13.6 µM (active) |

These compounds were tested on Zika virus NS2B-NS3 protease (unlinked complex) (assay: Confirmatory screen GU AMC qHTS for Zika virus inhibitors (AID 1347153; also: nearly all actives have a fitted effect of over 70% in size; also: potency is read from the fitted curve at half-maximal effect)). Conditions: Recombinant NS2B-NS3 protease, AMC substrate fluorescence; series mostly up to 57.1 µM.
How it was run: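 Noncovalent NS2B hydrophilic domain/NS3 protease complex (25 nM) in 10 mM Tris-HCl pH 8.0, 0.01% Tween 20 was preincubated 15 min at room temperature with compounds. Then 10 µM AMC substrate (Km 18.3 µM) was added; fluorescence was read over 15 min and fitted to a 4-parameter Hill equation.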

| SMILES | Potency |
| --- | --- |
| N[C@@H](Cc1cc(I)c(O)c(I)c1)C(=O)O | inactive |
| O=C(Nc1ccc(S(=O)(=O)N2CCOCC2)cc1)c1cc(Cl)ccc1NS(=O)(=O)c1ccc(Cl)s1 | 17.1 µM (active) |
| CCC(=O)O[C@H]1[C@H](O[C@@H]2[C@@H](C)[C@H](O[C@H]3C[C@@](C)(OC)[C@@H](O)[C@H](C)O3)[C@@H](C)C(=O)O[C@H](CC)[C@@](C)(O)[C@H](O)[C@@H](C)C(=O)[C@H](C)C[C@@]2(C)O)O[C@H](C)C[C@@H]1N(C)C | 19.2 µM (active) |

Each compound was assayed on Zika virus NS2B-NS3 protease (assay: Primary screen GU AMC qHTS for Zika virus inhibitors (AID 1347154; also: nearly all actives have a fitted effect of over 70% in size; also: potency is read from the fitted curve at half-maximal effect)). Conditions: Zika NS2B-NS3 unlinked protease, AMC fluorogenic substrate; series mostly up to 54.1 µM.
How it was run: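 Unlinked Zika NS2B hydrophilic domain/NS3 protease domain noncovalent complex (25 nM final) in 10 mM Tris-HCl pH 8.0, 0.01% Tween 20, with AMC peptide substrate. Fluorescence (ex 340, em 450 nm) change over 15 min, room temperature; percent inhibition fitted to 4-parameter Hill equation.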

| SMILES | Potency |
| --- | --- |
| COc1cc(OC)nc(O[C@H](C(=O)O)C(OC)(c2ccccc2)c2ccccc2)n1 | inactive |
| COCCc1ccc(OCC2CO2)cc1 (configuration not stated) | inactive |
| CC(=O)N(c1onc(C)c1C)S(=O)(=O)c1ccc(N)cc1 | inactive |
| Cc1nc2n(c(=O)c1CCN1CCC(C(=O)c3ccc(F)cc3)CC1)CCS2 | inactive |
| CC(=O)N(CC(O)CO)c1c(I)c(C(=O)NCCO)c(I)c(C(=O)NCC(O)CO)c1I (configuration not stated) | inactive |
| CN1CC(=O)N2[C@H](c3ccc4c(c3)OCO4)c3[nH]c4ccccc4c3C[C@@H]2C1=O | inactive |
| COC(=O)CCCCC(CCSS/C(CCO)=C(\C)N(C=O)Cc1cnc(C)nc1N)SC(C)=O (configuration not stated) | inactive |
| Cc1oc(-c2ccccc2)nc1CCC(=O)c1ccc(CC2SC(=O)NC2=O)cc1 (configuration not stated) | inactive |
| CO[C@@]1(NC(=O)CSC[C@@H](N)C(=O)O)C(=O)N2C(C(=O)O)=C(CSc3nnnn3C)CS[C@@H]21 | inactive |
| Cn1cnc2c(NCc3ccccc3)nc(NCCO)nc21 | inactive |
| CC(=O)N[C@@H](CO)C(=O)N[C@@H](CC(=O)O)C(=O)N[C@@H](CCCCN)C(=O)N1CCC[C@H]1C(=O)O (Ac-SDKP-OH) | inactive |
| Cn1c(=O)c2c(ncn2CC(=O)O)n(C)c1=O | inactive |
| O=c1[nH]c2ccccc2c(=O)n1CCCl | inactive |
| CCOC(=O)c1cc(=O)c2c(OCC(COc3cccc4oc(C(=O)OCC)cc(=O)c34)OC(=O)[C@@H](N)CCCCN)cccc2o1 | inactive |
| CN1C(=O)c2ccccc2C1=O | inactive |
| CCCCOCCOC(=O)c1cccnc1 | inactive |
| Cc1nc(C2CCCCC2)c(-c2ccc(S(N)(=O)=O)c(F)c2)o1 | 14.4 µM (active) |
| Nc1ccc([N+](=O)[O-])c(C(F)(F)F)c1 | inactive |
| CC(=O)Nc1ccc(S(=O)(=O)Nc2cc(C)on2)cc1 | inactive |
| Cc1cnc(NS(=O)(=O)c2ccc(N)cc2)nc1 | inactive |
| C[N+](C)(CCOc1ccccc1)Cc1cccs1 | inactive |
| O=C(Nc1ccc(S(=O)(=O)N2CCOCC2)cc1)c1cc(Cl)ccc1NS(=O)(=O)c1ccc(Cl)s1 | 14.4 µM (active) |
| O=C1CC2(CCCC2)CC(=O)N1CCNCC1COc2ccccc2O1 (configuration not stated) | inactive |
| NC(N)=NCCCCN=C(N)N | inactive |
| O=C(CCCCC(=O)Nc1c(I)cc(I)c(C(=O)O)c1I)Nc1c(I)cc(I)c(C(=O)O)c1I | inactive |
| O=C(COCCOCCOCC(=O)Nc1c(I)cc(I)c(C(=O)O)c1I)Nc1c(I)cc(I)c(C(=O)O)c1I | inactive |
| CCOc1c(N2CCOCC2)cnn(C)c1=O | inactive |
| COc1ccc2cc(C=O)ccc2c1 | 31.6 µM (active) |

What follows are compounds tested on Zika virus NS2B-NS3 protease (unlinked complex) (assay: Primary screen GU Rhodamine qHTS for Zika virus inhibitors: Unlinked NS2B-NS3 protease assay (AID 1347159; also: nearly all actives have a fitted effect of over 60% in size; also: potency is read from the fitted curve at half-maximal effect)). Conditions: Recombinant ZIKV NS2B-NS3 protease, Rhodamine110 substrate fluorescence; series mostly up to 107 µM.
How it was run: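 Buffer 10 mM Tris-HCl pH 8.0, 0.01% Tween 20. Unlinked protease 25 nM; compound preincubation 15 min, RT, protected from light. Substrate Rhod110, 1.5 microM; ~15% conversion in 15 min.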

| SMILES | Potency | activity change, negative = inhibition |
| --- | --- | --- |
| CCOC(=O)Cn1cccc1-c1nc(-c2ccc(OC)cc2)c(-c2ccc(OC)cc2)s1 | inactive | – |
| O=[N+]([O-])c1ccc(-c2nc(-c3ccc(F)cc3)c(-c3ccncc3)[nH]2)cc1 | 79.4 µM (active) | – |
| Cc1nn(-c2ccccc2)c(C)c1/C=N/N1CCN(Cc2ccccc2)CC1 | inactive | – |
| Brc1ccc([C@H]2CN3CCSC3=N2)cc1 | inactive | – |
| N[C@@H](Cn1ccc(=O)c(O)c1)C(=O)O | – | 13% [at 11.5 µM] |

What follows are compounds tested on Zika virus NS2B-NS3 protease (linked construct) (assay: Primary screen NINDS Rhodamine qHTS for Zika virus inhibitors (AID 1347160; also: nearly all actives have a fitted effect of over 55% in size)). Conditions: purified NS2B-NS3 protease, Rhodamine110 substrate fluorescence; series mostly up to 57.1 µM.
How it was run: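 Aprotinin served as in-plate control. Conditions: 25 nM linked NS2B-NS3, pH 8.0 Tris buffer, titrated compounds, 15 min preincubation and 15 min reaction with 1.5 microM Rhod110 substrate at room temperature.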

| SMILES | outcome |
| --- | --- |
| CCOC(=O)Cn1cccc1-c1nc(-c2ccc(OC)cc2)c(-c2ccc(OC)cc2)s1 | inactive |
| O=[N+]([O-])c1ccc(-c2nc(-c3ccc(F)cc3)c(-c3ccncc3)[nH]2)cc1 | inactive |
| Cc1nn(-c2ccccc2)c(C)c1/C=N/N1CCN(Cc2ccccc2)CC1 | inactive |
| Brc1ccc([C@H]2CN3CCSC3=N2)cc1 | inactive |
| COC(=O)C1=CO[C@@H](O)[C@@H]2C(CO)=CC[C@H]12 | inactive |
| N[C@@H](Cn1ccc(=O)c(O)c1)C(=O)O | inactive [at 4.91 µM] |
